Test [1] can be described thus: qHTS for Activators of Parkin Expression: LOPAC Validation Assay (NLuc Reporter) (AID 720572). As to conditions: Parkin promoter NanoLuc reporter cells, luminescence; series mostly up to 46.1 µM. The method in brief:
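NLuc signal, read 10 min after reagent and following a prior FLuc read, is normalized to DMSO (0) and positive controls (100%). Cells: neuronal Parkin-promoter coincidence reporter line; compounds tested 7-point, 24 h, 37 C, 5% CO2.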

The nature of test [2]: qHTS for Activators of Parkin Expression: LOPAC Validation Assay (FLuc Reporter) (AID 720573). As to conditions: Cell line, PRKN promoter firefly luciferase reporter; series mostly up to 46.1 µM. Summed up:
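FLuc luminescence read-out from a neuronal line expressing a Parkin-promoter-driven coincidence reporter. Cells treated 24 h at 37 C, 5% CO2 with compounds at 7 concentrations; signal increase normalized to DMSO and positive control.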

Test [3] deals with T1, Hexokinase-4 (Homo sapiens) + Glucokinase regulatory protein (Homo sapiens) (UniProt P35557+Q14397). Description: qHTS assay for inhibitors of recombinant human GCK-GKRP interaction: Diaphorase-coupled assay (AID 743205). As to conditions: G6PDH/diaphorase resorufin fluorescence; series mostly up to 57.5 µM. Summed up: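 Resorufin fluorescence (525/590 nm), read each minute over 30 min, reports GCK activity coupled via G6PDH and diaphorase. Reaction: 10 nM GST-GCK, 10 nM FLAG-GKRP, 5 mM glucose, 0.4 mM ATP, 0.15 mM NADP+, 0.1 mM resazurin.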

Test [4] addresses T1, Hexokinase-4 (Homo sapiens) + Glucokinase regulatory protein (Homo sapiens). Description: qHTS assay for inhibitors of recombinant human GCK-GKRP interaction: ADP-Glo assay (AID 743206).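 Further: plate controls were DMSO plus enzyme for no effect and no enzyme for full effect.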 As to conditions: ADP-Glo luminescence, 60 min; series mostly up to 76.9 µM. The method in brief:
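Pin-transferred compounds meet a 15 nM GST-GCK/15 nM FLAG-GKRP/2 uM S6P mix (dispense concentrations). ATP is then added to 0.4 mM final with 5 mM glucose, and the reaction runs 60 min at room temperature. ADP is quantified luminescently.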

The target is the same in test [5]. Description: qHTS assay for inhibitors of recombinant human GCK-GKRP interaction: HTRF assay (AID 743207).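 Further: 0% = DMSO with GCK present and -100% = DMSO wells lacking GCK.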 As to conditions: recombinant GCK-GKRP HTRF binding, 60 min, with sorbitol-6-phosphate; series mostly up to 57.5 µM. Summed up: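 HTRF read-out (ex 320 nm; 615/665 nm emission) after 60 min RT equilibration of 5 nM GST-GCK, 5 nM FLAG-GKRP, 2 uM S6P, compound and anti-FLAG/anti-GST detection antibodies; signal normalized between DMSO wells with and without GCK.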

Test [6] is described as follows: qHTS assay for measurement of the activity of small molecule inhibitors on Zika virus induced Caspase-3 activity in human iPSC derived neural progenitor cells (hNPCs) (AID 1224857). Further: % of control where 0% means no effect; nearly all actives have a fitted effect of over 65% in size. As to conditions: hNPCs ZIKV-induced caspase-3/7, Caspase-Glo luminescence, 6 h; series mostly up to 45.7 µM. Summed up:
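Percent inhibition of virus-induced caspase-3/7 luminescence (Caspase-Glo), scaled between uninfected cells and Zika-infected cells. hNPCs received compound 1 hr before ZIKV at 2 FFU/cell, with 6 hours infection at 37 C.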

Test [7] in a line: qHTS assay for measurement of the activity of small molecule inhibitors on Zika virus induced Caspase-3 activity in human astrocytoma cells (AID 1224859).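 Further: plate controls were ZIKV-infected untreated cells for no effect and uninfected cells for full effect.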 As to conditions: SNB-19 ZIKV-induced caspase-3/7, luminescence, 6 h; series mostly up to 45.7 µM. The method in brief:
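Luminescent caspase-3/7 read-out (30 min reagent, room temperature) in human SNB-19 cells infected 6 h with ZIKV (2 FFU/cell) after 1 h compound pre-incubation; Data were normalised to uninfected and infected wells.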

A short description of test [8]: qHTS Assay for Identifying Gametocytocidal Compounds (AID 743244). Further: potency means the concentration at half of the fitted maximal effect.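 On max response: on the % scale 0 is the no-effect control and ±100 the full control effect; actives lower the fluorescent signal which means gametocytes are killed.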 As to conditions: P. falciparum 3D7 stage III-V gametocytes, alamarBlue, 72 h; max response: hits give low values. Summed up:
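Viability read-out was resazurin reduction (alamarBlue, 24 h) measured at Ex 525/Em 598 nm. Beforehand, late-stage (III-V) 3D7 P. falciparum gametocytes at 20,000 cells/well were incubated with compound 72 h at 37C under 5% CO2.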

Results filed as inconclusive are left out. Activity calls are given as the source filed them. The call rests on the fitted dose curve; in most records, active means well fitted curve in the direction sought with a large enough effect; inconclusive means small, poorly fitted or top-dose-only effect, or another doubt; inactive means no such curve, though single readings can be large; an effect the other way counts as inactive or inconclusive.

T1 sequence (P35557 whole entry, looked up): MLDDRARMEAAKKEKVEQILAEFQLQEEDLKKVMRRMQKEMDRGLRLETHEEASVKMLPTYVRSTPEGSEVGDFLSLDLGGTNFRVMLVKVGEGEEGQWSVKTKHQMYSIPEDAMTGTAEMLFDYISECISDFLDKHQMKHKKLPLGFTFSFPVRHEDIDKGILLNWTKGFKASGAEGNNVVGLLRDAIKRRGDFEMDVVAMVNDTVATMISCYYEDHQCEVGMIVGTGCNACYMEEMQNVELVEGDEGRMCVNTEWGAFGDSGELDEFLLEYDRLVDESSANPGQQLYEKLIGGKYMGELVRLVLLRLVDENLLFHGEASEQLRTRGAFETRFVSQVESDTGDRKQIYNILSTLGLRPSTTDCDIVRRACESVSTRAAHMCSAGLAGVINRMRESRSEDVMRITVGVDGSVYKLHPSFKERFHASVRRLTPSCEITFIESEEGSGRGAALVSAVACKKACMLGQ
T1 sequence (Q14397 whole entry, looked up): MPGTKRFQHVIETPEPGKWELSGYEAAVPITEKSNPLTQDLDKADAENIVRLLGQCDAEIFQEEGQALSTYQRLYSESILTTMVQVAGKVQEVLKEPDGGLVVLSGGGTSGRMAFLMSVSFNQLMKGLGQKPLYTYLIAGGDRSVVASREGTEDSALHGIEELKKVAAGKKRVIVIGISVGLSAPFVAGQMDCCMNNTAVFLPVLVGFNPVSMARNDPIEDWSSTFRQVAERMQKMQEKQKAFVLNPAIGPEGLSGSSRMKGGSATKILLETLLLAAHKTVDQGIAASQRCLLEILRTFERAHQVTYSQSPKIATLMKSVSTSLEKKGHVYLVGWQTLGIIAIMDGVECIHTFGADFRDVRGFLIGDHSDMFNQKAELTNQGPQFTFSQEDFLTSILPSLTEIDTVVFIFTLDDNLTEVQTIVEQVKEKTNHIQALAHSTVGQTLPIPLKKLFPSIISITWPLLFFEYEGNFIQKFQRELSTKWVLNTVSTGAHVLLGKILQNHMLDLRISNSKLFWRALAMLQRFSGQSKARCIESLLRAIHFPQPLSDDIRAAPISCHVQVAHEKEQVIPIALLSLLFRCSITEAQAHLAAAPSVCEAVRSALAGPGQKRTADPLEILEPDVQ

With `NO`, the Potency entry in test [1], in test [2], in test [4], in test [5], in test [6] and in test [7] was “inactive” each time. Moreover, in test [3], the outcome was inactive.
Turning to `O=C(O)CNC(=O)C(CS)Cc1ccccc1` (stereo unspecified), the Potency entry in test [1], in test [2], in test [4], in test [5], in test [6] and in test [7] was “inactive” throughout. Besides, in test [3], the outcome was inactive.
In the case of `NCCCS(=O)(=O)O`, the Potency entry in test [1], in test [2], in test [4], in test [5], in test [6] and in test [7] was “inactive” each time. The outcome in test [3] was inactive. Further, the max response in test [8] was 2.49% (inactive).
On to `COc1ccc2c(c1)CCC1C2CC[C@@]2(C)C1CC[C@@H]2NCCCCCCN1C(=O)CCC1=O` (stereo partly specified), for which the Potency entry in test [1], in test [2], in test [4], in test [5], in test [6] and in test [7] was “inactive” each time. Moreover, the result in test [3] was inactive.
For `Clc1ccc(N2CCN(Cc3c[nH]c4ncccc34)CC2)cc1`, the Potency entry in test [1], in test [2], in test [4], in test [5], in test [6] and in test [7] was “inactive” each time. Also, the outcome in test [3] was inactive.
As for `CC1CN(S(=O)(=O)c2cccc3cnccc23)CCN1` (stereo unspecified), the Potency result in test [1], in test [2], in test [4], in test [5], in test [6] and in test [7] was “inactive” throughout. Moreover, the result in test [3] was inactive. Further, the max response in test [8] is 23.3% (inactive).
For the molecule `O=C(CCCCCN1CCN(c2ccccc2-c2ccccc2)CC1)NC1CCCc2ccccc21` (stereo unspecified), the Potency entry in test [1], in test [2], in test [4], in test [5], in test [6] and in test [7] was “inactive” each time. Besides, the result in test [3] was inactive.
In the case of `NCCCCCCCCCCN`, the Potency entry in test [1], in test [2], in test [4], in test [5], in test [6] and in test [7] was “inactive” in each case. Further, the result in test [3] was inactive. Moreover, the max response in test [8] is 2.17% (inactive).
As to `COc1cc2c(CCNC(C)=O)c[nH]c2cc1Cl`, the Potency result in test [1], in test [2], in test [4], in test [5], in test [6] and in test [7] was “inactive” in each case. Moreover, the result in test [3] was inactive. Moreover, the max response in test [8] is 6.49% (inactive).
Consider `Cn1ncc(S(=O)(=O)Cc2ccccc2)c(Br)c1=O`, for which the Potency result in test [1], in test [2], in test [4], in test [5], in test [6] and in test [7] was “inactive” throughout. The outcome in test [3] was inactive. The max response in test [8] was 25.3% (inactive).
On to `CN1C2CC(OC(=O)[C@H](CO)c3ccccc3)CC1C1OC12` (stereo partly specified), for which the Potency result in test [1], in test [2], in test [4], in test [5], in test [6] and in test [7] was “inactive” each time. Moreover, the outcome in test [3] was inactive. In test [8], the max response is 21.9% (inactive).
Consider `c1ccc(-c2ccccn2)nc1`, for which the Potency result in test [1], in test [2], in test [4], in test [5], in test [6] and in test [7] was “inactive” throughout. Besides, the outcome in test [3] was inactive.
With `N#C/C(=C\c1ccc(-c2cc(Cl)ccc2Cl)o1)C(=O)Nc1cccc2ncccc12`, the Potency entry in test [1], in test [2], in test [4], in test [5], in test [6] and in test [7] was “inactive” each time. The result in test [3] was inactive. Moreover, in test [8], the max response was -7.88% (inactive).
Regarding `Cn1c(=O)c2[nH]c(-c3ccccc3)nc2n(C)c1=O`, the Potency entry in test [1], in test [2], in test [4], in test [5], in test [6] and in test [7] was “inactive” throughout. In addition, the outcome in test [3] was inactive. The max response in test [8] is 16.2% (inactive).
For `O=S(=O)(c1cccc2c(I)cccc12)N1CCCNCC1`, the Potency result in test [1], in test [2], in test [4], in test [5], in test [6] and in test [7] was “inactive” each time. Further, in test [3], the result was inactive.
With `CCCN(CC1CC1)c1nc(C)nc(Nc2c(Cl)cc(Cl)cc2Cl)c1Cl`, the Potency entry in test [1], in test [2], in test [4], in test [5], in test [6] and in test [7] was “inactive” throughout. The outcome in test [3] was inactive. The max response in test [8] is 18.2% (inactive).
On to `NCCCCC(=O)O`, for which the Potency result in test [1], in test [2], in test [4], in test [5], in test [6] and in test [7] was “inactive” in each case. In test [3], the outcome was inactive. Moreover, the max response in test [8] is 12.2% (inactive).
`COc1ccccc1CNCCCCCCNCCCCCCCCNCCCCCCNCc1ccccc1OC`: the Potency result in test [1], in test [2], in test [4], in test [5], in test [6] and in test [7] was “inactive” each time. For the same molecule, the result in test [3] was inactive. Further, in test [8], the Potency is 1 µM (active).
On to `C[C@@H](CN1CCC(Cc2ccccc2)CC1)[C@@H](O)c1ccc(O)cc1`, for which the Potency entry in test [1], in test [2], in test [4], in test [5], in test [6] and in test [7] was “inactive” throughout. The result in test [3] was inactive.
On to `Fc1ccc(C(OCCCc2cnc[nH]2)c2ccc(F)cc2)cc1`, for which the Potency result in test [1], in test [2], in test [4], in test [5], in test [6] and in test [7] was “inactive” each time. For the same molecule, in test [3], the outcome was inactive.
Consider `CCCCCCCC/C=C\CCCCCCCC(=O)NCCO`, for which the Potency entry in test [1], in test [2], in test [4], in test [6] and in test [7] was “inactive” in each case. Besides, in test [3], the result was inactive. The max response in test [8] is 8.34% (inactive).
Turning to `O=C(O)CCCC[C@@H]1CCSS1`, the Potency result in test [1], in test [2], in test [4], in test [5], in test [6] and in test [7] was “inactive” throughout. Also, the outcome in test [3] was inactive. For the same molecule, the max response in test [8] was 7.49% (inactive).
With `CCCCCCCCCCCCCCCC(=O)OC(CC(=O)O)C[N+](C)(C)C` (stereo unspecified), the Potency entry in test [1], in test [2], in test [4], in test [5], in test [6] and in test [7] was “inactive” each time. Also, in test [3], the outcome was inactive. Also, the max response in test [8] is -5.64% (inactive).
`CN(C)c1nc(N)c(C(=O)N=C(N)N)nc1Cl`: the Potency result in test [1], in test [2], in test [4], in test [5], in test [6] and in test [7] was “inactive” throughout. Further, in test [3], the result was inactive. The max response in test [8] was 11% (inactive).
`O=c1[nH]c2cc(C(F)(F)F)ccc2n1-c1cc(C(F)(F)F)ccc1O`: the Potency result in test [1], in test [2], in test [4], in test [6] and in test [7] was “inactive” in each case. The outcome in test [3] was inactive.
Take `COc1cc(SC)ccc1C(=O)N1CCC(Cc2ccccc2)CC1`: the Potency entry in test [1], in test [2], in test [4], in test [5], in test [6] and in test [7] was “inactive” throughout. In addition, in test [3], the outcome was inactive. The max response in test [8] was 12.7% (inactive).

Source of the values: PubChem BioAssay (NCATS).
